HepG2 tox = kills HepG2 cells in TGF-b inhibitor counter-screen; HepG2 CAGA-GFP viability, ATP luminescence, 18 h; Potency, µM (highest dose often 46.1 µM), inactives show at the highest dose activity change, negative = cytotoxicity, actives largely listed as cytotoxic; hit rate 0.76% among 410,000; AID 588856
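CellTiter-Glo luminescence gave cytotoxicity after 18 hours at 37 degrees C. The cells were HepG2 CAGA-GFP in 1% FBS DMEM, stimulated with 500 pg/mL TGF-beta after compound addition. %Activity was normalised to no-cell wells (complete cell-killing) and DMSO (no toxicity), and curves were fitted and classified.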
TGFb SMAD3 inh = inhibitors of TGF-b signaling; HepG2 CAGA-GFP TGF-b/SMAD3 reporter, GFP fluorescence, 18 h; TGF-beta stimulated, 500 pg/mL final; AID 588855; Potency, µM (top dose mostly 46.1 µM), for the others: at the top dose activity, negative = inhibition, hits mostly inhibitors; hit rate 1.2% among 410,000; further: on the % scale 0 is the no-effect control and ±100 the full control effect; nearly all actives have a fitted effect of over 65% in size
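Inhibition of TGF-beta-driven CAGA-GFP reporter expression in HEPG2 cells is measured by cellular GFP fluorescence after 18 h stimulation with 500 pg/mL recombinant TGF-beta in 1% FBS medium at 37 degrees C.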
TDP1 cell CPT = DT40-hTDP1 cell growth loss with CPT; chicken DT40 Tdp1-/-;hTDP1 cells + 20 nM CPT, ATP luminescence, 48 h; Potency, µM (doses to about 46.2 µM), for inactives: at the top dose activity change, negative = growth inhibition, most hits filed as inhibitors; hit rate 12% among 420,000; AID 686979; further: on the % scale 0 is the no-effect control and ±100 the full control effect; nearly all actives have a fitted effect of over 55% in size
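Chicken DT40 Tdp1-/- cells stably complemented with human TDP1 were seeded at 400 cells/well in medium containing 20 nM camptothecin, exposed to pin-transferred compounds, and grown at 37 °C for at least 48 hr. Viability was read as ATP luminescence.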
HT1080NT lethal = kills 2HG-producing HT-1080-NT fibrosarcoma cells | HT-1080-NT fibrosarcoma viability, CellTiter-Glo ATP luminescence, 48 h | hit rate 1.6% among 360,000 | Potency, µM (highest dose often 46.1 µM), without a hit: at the highest dose activity, negative = less viability, usual class: cytotoxic;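 further: NT is the 2HG producing partner of a matched IDH1 knockdown line; 0% = DMSO-treated cells and -100% = media-only wells without cells; nearly all actives have a fitted effect of over 55% in size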
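HT-1080-NT fibrosarcoma cells (2HG-overproducing), 750 cells/well in RPMI with 5% FBS, dosed after 2 h and incubated 48 h at 37C. CellTiter-Glo luminescence normalized to DMSO and no-cell wells; concentration-response curves fitted and classed.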
HT1080 IDH1KD tx = kills HT-1080 cells with IDH1 knockdown. HT-1080 IDH1 knockdown viability, ATP luminescence, 48 h. Potency, µM (highest dose often 46.1 µM), inactives show top-dose activity, negative = toxicity, most hits filed as cytotoxic. hit rate 2% among 360,000;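 further: 0% = DMSO wells and -100% = cell-free medium wells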
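Knockdown cells (IDH1KD HT-1080) received compounds 2 h after plating at 750 cells/well and were kept 48 h at 37 °C in 5% FBS RPMI. A CellTiter-Glo luminescence read gave % activity for curve fitting.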
TDP1 cell noCPT = qHTS for Inhibitors of human tyrosyl-DNA phosphodiesterase 1 (TDP1): qHTS in cells in absence of CPT | DT40 Tdp1-/- hTDP1 cells, no CPT, ATP luminescence, 48 h | Potency, µM (doses to about 46.2 µM), inactives show at the top dose activity change, negative = growth inhibition, usual class: inhibitors | AID 686978, 2013 | hit rate 15% among 420,000; further: on the % scale 0 is the no-effect control and ±100 the full control effect; nearly all actives have a fitted effect of over 55% in size
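Compound effects on proliferation are scored in DT40 Tdp1-/-;hTDP1 cells in the absence of CPT. ATP levels (CellTiter-Glo luminescence) are recorded after a ≥48 hr, 37 °C incubation.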
The depositor's hits bear a star; ? = inconclusive; / = not tested or not shown; [ ] = dose if it differs, or a comment. In the library only some 17% were active in any assay of this set; here they are far more common. The call rests on the fitted dose curve; in most records, active means well fitted curve in the direction sought with a large enough effect; inconclusive means small, poorly fitted or top-dose-only effect, or another doubt; inactive means no such curve, though single readings can be large; an effect the other way counts as inactive or inconclusive. Potency means the concentration at half of the fitted maximal effect.

SMILES | HepG2 tox | TGFb SMAD3 inh | TDP1 cell CPT | HT1080NT lethal | HT1080 IDH1KD tx | TDP1 cell noCPT
COCCCn1c(SCC(=O)N2CCCC2=O)nc2ccccc2c1=O | -7% | 1% | -4% | 6% | 3% | -33%
Cc1nc2c(c(=O)n1CCC1=CCCCC1)c1nc3ccccc3nc1n2/N=C/c1ccco1 | -3% | 12% | 16µM* | 1% | 17% | 23µM*
COc1cc2c(NC3CCN(C)CC3)nc(N3CCCN(C)CC3)nc2cc1OCCCCCN(C)C | -22% | ? | 11µM* | / | / | 14µM*
O=c1[nH]c(=O)n(Cc2ccco2)c2c1C(C(F)(F)F)(C(F)(F)F)N=C(c1ccc(F)cc1)N2 | -29% | ? | 12µM* | ? | ? | 6.5µM*
CC(=NCCc1c(C)[nH]c2ccc(OCc3ccccc3)cc12)C1=C(O)CC(c2ccccc2)CC1=O (stereo unspecified) | 4% | 12% | ? | -29% | -17% | ?
COc1ccc(-c2sc3cc4c(cc3c2C#Cc2cncn2C)OCO4)cc1 | -24% | -4% | 26µM* | -1% | -1% | 15µM*
Cc1nc(CN2C(=O)C3(CCC3)ON=C2c2cccc(Cl)c2)cs1 | 3% | -21% | ? | 13% | 11% | ?
COC(=O)[C@@]12C[C@@H](CC(=O)NCCCN3CCCC3=O)C(=O)N(Cc3ccccc3)C1=CCC(C)(C)C2 | / | / | 11% | 14% | -2% | -27%
Cc1ccc(CNc2nc(N)c([N+](=O)[O-])c(NCc3ccccc3)n2)cc1 | 18% | 35% | -2% | 4% | 5% | -11%
Cc1cc(C)cc(-n2c3ccc(NC(=O)Cc4cccc5ccccc45)cc3c(=O)n2C)c1 | -11% | ? | 5.8µM* | ? | 2.1µM* | 3.3µM*
C[C@@H]1CN([C@H](C)CO)C(=O)CCCn2nncc2CO[C@H]1CN(C)Cc1ccccc1 | -4% | ? | 12% | 9% | -3% | -19%
CCc1nc2c(OCc3ccc(C(=O)OC)cc3)cccn2c1N(C)C(=O)c1ccc(OC)cc1 | -3% | -3% | ? | -2% | -12% | ?
CCN(CC)CCNC(=O)c1ccc(NC(=O)c2ccccc2-c2ccc(C(F)(F)F)cc2)cc1 | -51% | ? | 18µM* | 23µM* | 18µM* | ?
COc1ccc(Cc2c(-c3ccc(Cl)cc3)nc3cc(C)c(Br)c(C)n23)c(C)c1 | / | / | ? | -22% | -16% | ?
COc1ccc(O)c(C=Nc2cc(NC(C)=O)c(Cl)cc2Cl)c1 | -13% | -2% | 5% | 5% | 2% | -13%
Cc1ccc2sc(N(CCCN(C)C)C(=O)c3ccc(Br)s3)nc2c1C | 13µM* | ? | ? | 21µM* | 13µM* | ?
CCN(CC)c1ccc(NC(=O)CN2CCN(c3nc(C)cc(C)n3)CC2)cc1 | -5% | 23% | ? | -26% | -21% | 16µM*
CN(C)c1ccc(/C=C/C(=O)c2ccc(O)cc2)cc1 | -13% | 61% | ? | -14% | 1% | 10µM*
COc1cccc(CCC(=O)N(C)C2CCCN(Cc3ccccc3F)C2)c1 (stereo unspecified) | -3% | -11% | -17% | 3% | -3% | ?
Cc1cccc(NC(=O)Cc2nc(-c3c[nH]c(C(=O)N4CCCC4)c3)cs2)c1 | 0% | -27% | ? | 5% | 3% | ?
Cc1cccc(N(C(=O)c2snc(C(N)=O)c2N)C(C(=O)NCC2CCCO2)c2ccc3ncccc3c2)c1 (stereo unspecified) | 0% | 5% | -23% | -13% | -3% | ?
CC(C)[C@H](NC(=O)[C@@H]1Cc2c([nH]c3ccccc23)C2c3ccccc3C(=O)N21)C(=O)N1CCC[C@@H]1C(=O)O (stereo partly specified) | 10% | 9% | 1% | -1% | -2% | -30%
CCOC(=O)c1cc(OCC)c2c(ccc3cc(OC)ccc32)n1 | -7% | 0% | ? | 1% | -15% | 5.8µM*
CCC(=O)N[C@@H]1c2ccccc2C2(CCN(Cc3cnc(N(C)C)s3)CC2)[C@H]1OC | / | / | 35%[9.04 µM] | / | / | -3%
Cc1ccccc1Nc1nc(N)c(C(=O)c2ccccc2Cl)s1 | -40% | / | ? | / | / | ?
SMILES | HepG2 tox | TGFb SMAD3 inh | TDP1 cell CPT | HT1080NT lethal | HT1080 IDH1KD tx | TDP1 cell noCPT
CCOc1ccc(NS(=O)(=O)c2ccc(C(=O)N3CCCC(C)C3)cc2)cc1 (stereo unspecified) | -2% | -7% | 16µM* | -21% | -24% | 16µM*
CC1C(=O)N2CCCc3cc(NC(=O)C(=O)NCCc4ccc(F)cc4)cc1c32 (stereo unspecified) | -3% | 12% | ? | 18µM* | 21µM* | ?
Cc1cc(C)cc(NC(=O)CCCn2c(=O)c3cccn3c3ccccc32)c1 | -52% | 11µM* | -11% | / | / | -13%
Cc1oc(-c2ccccc2NC(=O)C2CCCO2)nc1CNC(=O)c1cc(Cl)ccc1F (stereo unspecified) | / | / | 10%[9.04 µM] | / | / | -11%
CCCCOc1ccc(C(=O)NNC(=O)c2cnccn2)cc1OC | -34% | 22% | 8.2µM* | ? | ? | 21µM*
CCN(C(=O)c1oc2ccc(S(=O)(=O)N3CCCCCC3)cc2c1C)c1ccccc1 | -24% | ? | 23µM* | / | / | 15µM*
CC(=NNC(=S)Nc1cccc(C)c1)c1ccccn1 | -2% | ? | 0.018µM* | -14% | ? | 0.033µM*
CC1CCN(Cc2c(C(=O)N/N=C/c3ccc(C(F)(F)F)cc3)nnn2-c2nonc2N)CC1 | -53% | ? | ? | ? | 26µM* | ?
CC(C)C1OC2(C)OC(=N)C1(C#N)C(C#N)(C#N)C2c1ccccc1 (stereo unspecified) | 1% | 5% | ? | 7% | 16% | ?
O=C(c1ccc2c(c1)OCO2)C1CCCN(Cc2cc(F)ccc2-n2cccn2)C1 (stereo unspecified) | 3% | 6% | -1% | -15% | -12% | -15%
Cc1ccc2c3c(cccc13)-c1ccccc1C2=O | -31% | -16% | -29% | -3% | -21% | ?
COc1ccc(C(CNC(=O)c2ccc(-c3ccccc3Cl)o2)N2CCOCC2)cc1 (stereo unspecified) | 0% | -2% | 23µM* | 1% | 0% | 16µM*
Cc1csc(NC(=O)CSc2nc(=O)[nH]c3c2CCCC3)n1 | 0% | 1% | 3% | -1% | -12% | -13%
CC(Oc1ccc(-c2ccccc2)cc1)C(=O)N/N=C/c1cccnc1 (stereo unspecified) | -20% | -6% | -9% | -4% | -19% | -17%

From PubChem
